“And” between values parts separate entries of the source, which are not always exact repeats. Equal values may be shown once. Inconclusive results are not listed. Entries that show only a call come without a potency. The source holds several records for some structures; these can differ, active in one and inactive in another. The source made the active and inactive calls. Unless noted, calls come from the whole dose curve; as a rule, active = well fitted curve in the direction sought with a large enough effect in the repeat runs; inconclusive = weak or mixed curves; inactive = no such curve, though single readings can be large; an effect the other way counts as inactive or inconclusive.
What was measured:
[1] = qHTS assay to identify small molecule agonists of the peroxisome proliferator-activated receptor delta (PPARd) signaling pathway - cell viability counter screen (AID 743211); conditions: PPARd-bla HEK293H viability, CellTiter-Glo luminescence, 17 h; series mostly up to 62.6 µM; note: nearly all actives have a fitted effect of over 55% in size; note: potency is the fitted concentration of half-maximal effect
Summary of the method: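 Luminescent ATP viability assay (CellTiter-Glo, 30 min RT) in UAS-bla HEK293H cells carrying the PPAR delta reporter construct, 3000 cells/well, after a 17 h compound treatment at 37 C.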

[2] = target: Peroxisome proliferator-activated receptor delta (Homo sapiens) (UniProt Q03181); assay: qHTS assay to identify small molecule agonists of the peroxisome proliferator-activated receptor delta (PPARd) signaling pathway (AID 743212; calls by dose curve); conditions: HEK293H PPARd-UAS-bla, beta-lactamase FRET ratio, 17 h; series mostly up to 62.6 µM
Peroxisome proliferator-activated receptor delta (Homo sapiens), sequence (Q03181 whole entry, looked up): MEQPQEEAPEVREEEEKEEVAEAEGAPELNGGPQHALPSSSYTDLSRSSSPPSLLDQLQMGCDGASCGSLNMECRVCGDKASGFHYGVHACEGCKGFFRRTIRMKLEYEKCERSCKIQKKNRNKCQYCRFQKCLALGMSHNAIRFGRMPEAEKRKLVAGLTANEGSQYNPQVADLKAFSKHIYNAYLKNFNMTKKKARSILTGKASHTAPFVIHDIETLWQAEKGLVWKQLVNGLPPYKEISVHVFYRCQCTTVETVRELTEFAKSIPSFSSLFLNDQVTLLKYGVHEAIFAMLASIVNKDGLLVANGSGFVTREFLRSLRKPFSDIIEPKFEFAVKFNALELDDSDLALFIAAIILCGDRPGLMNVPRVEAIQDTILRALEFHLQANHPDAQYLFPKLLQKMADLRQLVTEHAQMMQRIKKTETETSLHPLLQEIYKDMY
Summary of the method: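 A PPARd-bla HEK293H line with beta-lactamase under an Upstream Activator Sequence is treated with compounds at 37 C. Substrate loading for 2 h at room temperature precedes the fluorescence measurement.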

[3] = target: Peroxisome proliferator-activated receptor delta (Homo sapiens) (UniProt Q03181); assay: qHTS assay to identify small molecule antagonists of the peroxisome proliferator-activated receptor delta (PPARd) signaling pathway (AID 743215; active = well fitted inhibition curve with a large enough effect in the signal ratio in the repeat runs, not every such curve was filed as active; the % refers to the signal ratio;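 note: cells stimulated with agonist L165041 at 300 nM final during compound exposure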); conditions: HEK293H PPARd-UAS-bla, beta-lactamase FRET ratio, antagonist, 17 h; series mostly up to 62 µM
Summary of the method: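 With L165041 present at 300 nM final, compounds were incubated 17 h at 37 C on PPARd UAS-bla HEK293H cells. A FRET-based beta-lactamase substrate was then applied for 2 h at room temperature and fluorescence intensity recorded.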

[4] = qHTS assay to identify small molecule agonists of the farnesoid-X-receptor (FXR) signaling pathway - cell viability counter screen (AID 743218); conditions: FXR-bla HEK293T viability, CellTiter-Glo luminescence, 16 h; series mostly up to 62.6 µM; note: nearly all actives have a fitted effect of over 45% in size
Summary of the method: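 After 16 h at 37 C with test compounds, FXR-bla HEK 293T cells were given LiveBLAzer B/G substrate for 2 h at RT and then CellTiter-Glo; luminescence was taken after 30 min.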

[5] = qHTS assay to identify small molecule antagonists of the farnesoid-X-receptor (FXR) signaling pathway - cell viability counter screen (AID 743221; active = well fitted cell-killing curve with a large enough effect in the repeat runs, not every such curve was filed as active; note: nearly all actives have a fitted effect of over 50% in size); conditions: FXR-bla HEK293T viability, CellTiter-Glo luminescence, 16 h; series mostly up to 62.6 µM
Summary of the method: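 In GeneBLAzer FXR-UAS-bla HEK 293T cells stimulated with 50 uM chenodeoxycholic acid (final), compounds acted for 16 h at 37 C. Viability was assessed afterwards by CellTiter-Glo luminescence.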

[6] = target: Vitamin D3 receptor (Homo sapiens) (UniProt P11473); assay: qHTS assay to identify small molecule antagonists of the vitamin D receptor (VDR) signaling pathway (AID 743223; active = well fitted inhibition curve with a large enough effect in the signal ratio in the repeat runs, not every such curve was filed as active; the % refers to the signal ratio); conditions: VDR-UAS-bla HEK293T, beta-lactamase FRET ratio, 16 h; series mostly up to 61 µM
Vitamin D3 receptor (Homo sapiens), sequence (P11473 whole entry, looked up): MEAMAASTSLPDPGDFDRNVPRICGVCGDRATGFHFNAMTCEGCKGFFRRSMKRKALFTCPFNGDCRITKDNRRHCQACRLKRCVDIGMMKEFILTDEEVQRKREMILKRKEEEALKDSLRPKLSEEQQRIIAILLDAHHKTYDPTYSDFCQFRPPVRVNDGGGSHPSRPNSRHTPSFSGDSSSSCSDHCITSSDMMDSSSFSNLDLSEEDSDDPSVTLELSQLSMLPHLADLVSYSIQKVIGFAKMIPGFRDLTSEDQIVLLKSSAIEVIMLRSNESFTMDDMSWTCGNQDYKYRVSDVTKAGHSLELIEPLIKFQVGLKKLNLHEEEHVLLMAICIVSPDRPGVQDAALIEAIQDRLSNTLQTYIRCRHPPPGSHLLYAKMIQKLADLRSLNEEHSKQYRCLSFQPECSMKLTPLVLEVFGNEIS
Summary of the method: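 Agonist 1alpha,25-dihydroxyvitamin D3 (3 nM in well) was added with each compound to VDR-bla cells preincubated 4 h. Cells stood 16 h at 37C, then FRET substrate 2 h at room temperature; fluorescence intensity recorded.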

[7] = qHTS assay to identify small molecule agonists of the vitamin D receptor (VDR) signaling pathway - cell viability counter screen (AID 743224); conditions: VDR-bla HEK293T viability, CellTiter-Glo luminescence, 16 h; series mostly up to 62.6 µM; note: nearly all actives have a fitted effect of over 50% in size; note: potency is the fitted concentration of half-maximal effect
Summary of the method: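 Here cell health was gauged by luminescent ATP detection (CellTiter-Glo, 30 min RT) in VDR-bla cells that had been incubated with test compounds for 16 h at 37C and 5% CO2.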

[8] = qHTS assay to identify small molecule antagonists of the vitamin D receptor (VDR) signaling pathway - cell viability counter screen (AID 743225); conditions: VDR-bla HEK293T viability, CellTiter-Glo luminescence, 16 h; series mostly up to 61 µM; note: nearly all actives have a fitted effect of over 50% in size
Summary of the method: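 Luminescent cell viability (CellTiter-Glo) in VDR-bla HEK 293T cells after 16 h compound exposure at 37C in the presence of 3 nM final 1-alpha,25-dihydroxy vitamin D3.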

[9] = qHTS assay to identify small molecule agonists of the NFkB signaling pathway - cell viability counter screen (AID 1159515; calls by dose curve; note: nearly all actives have a fitted effect of over 55% in size; note: potency is the fitted concentration of half-maximal effect); conditions: NFkB-bla ME-180 viability, CellTiter-Glo luminescence, 5 h; series mostly up to 61 µM
Summary of the method: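 5 hr compound treatment of NFkB-bla ME-180 cells (2,000/well, seeded overnight beforehand), followed by reporter substrate for 1.5 hr. CellTiter-Glo added afterward; luminescence after 30 min RT.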

[10] = qHTS assay to identify small molecule agonists of the endoplasmic reticulum stress response signaling pathway (AID 1159516; active = well fitted activation curve with a large enough effect in the signal ratio in the repeat runs, not every such curve was filed as active; the % refers to the signal ratio); conditions: ESRE-bla HeLa, ER stress beta-lactamase reporter, 5 h; series mostly up to 61 µM
Summary of the method: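 Reporter HeLa cells (ESRE-beta-lactamase) underwent 5 hr compound incubation at 37 C and 5% CO2 in quantitative HTS format. Detection followed 2 hr of FRET substrate loading at room temperature.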

[11] = qHTS assay to identify small molecule agonists of the endoplasmic reticulum stress response signaling pathway - cell viability counter screen (AID 1159517; calls by dose curve;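 note: HeLa cells carrying an ER stress response element beta-lactamase reporter; nearly all actives have a fitted effect of over 50% in size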); conditions: ESRE-bla HeLa viability, CellTiter-Glo luminescence, 5 h; series mostly up to 61 µM
Summary of the method: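 CellTiter-Glo was added to wells already read for beta-lactamase FRET, and luminescence was recorded 30 min later. Cells: ESRE-bla HeLa, 1,500 per well, compound exposure 5 hr at 37 C.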

[12] = qHTS assay to identify small molecule antagonists of the retinoid-related orphan receptor gamma (ROR-gamma) signaling pathway - cell viability counter screen (AID 1159520); conditions: Tet-on RORgamma CHO cells viability, ATP luminescence, 16 h; series mostly up to 92.4 µM; note: nearly all actives have a fitted effect of over 50% in size
Summary of the method: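 Tet-on ROR gamma CHO cells (1,000/well) were plated 4 hr, given compounds in DMSO for 2 hr at 37 C, then induced with 1 uM final doxycycline for 16 hr. Viability was read as ATP by CellTiter-Glo luminescence after 30 min.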

[13] = target: Nuclear receptor ROR-gamma (Homo sapiens) (UniProt P51449); assay: qHTS assay to identify small molecule antagonists of the retinoid-related orphan receptor gamma (ROR-gamma) signaling pathway (AID 1159521; note: nearly all actives have a fitted effect of over 50% in size; note: potency is the fitted concentration of half-maximal effect); conditions: Tet-on RORgamma CHO cells, RORE-luciferase, 16 h; series mostly up to 92.4 µM
Summary of the method: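 CHO cells expressing RORγ under a TET-on promoter, luciferase under RORE control. Dox 1 uM final, 16 h; compounds added 2 h prior. Luminescence decrease measured.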

[14] = qHTS assay to identify small molecule agonists of the AP-1 signaling pathway - cell viability counter screen (AID 1159525; calls by dose curve; note: nearly all actives have a fitted effect of over 55% in size; note: potency is the fitted concentration of half-maximal effect); conditions: ME-180 AP-1-bla cells viability, ATP luminescence, 5 h; series mostly up to 76.8 µM
Summary of the method: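 ME-180 AP-1-bla, 2500 cells/well, Opti-MEM + 0.5% dialyzed FBS; overnight 37 °C; cpd 15-pt titration, 5 h 37 °C; CellTiter-Glo 30 min RT; luminescence read; normalised to TOAB and DMSO controls.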

[15] = qHTS assay to identify small molecule agonists of the AP-1 signaling pathway (AID 1159526; calls by dose curve); conditions: ME-180 (cervical carcinoma) AP-1-bla reporter, beta-lactamase FRET ratio, 5 h; series mostly up to 76.8 µM
[16] = target: Retinoic acid receptor RXR-alpha (Homo sapiens) (UniProt P19793); assay: qHTS assay to identify small molecule agonists of the RXR signaling pathway (AID 1159527; calls by dose curve; note: nearly all actives have a fitted effect of over 35% in size); conditions: HEK293T RXRa-UAS-bla, beta-lactamase ratio, 16 h; series mostly up to 76.8 µM
Retinoic acid receptor RXR-alpha (Homo sapiens), sequence (P19793 whole entry, looked up): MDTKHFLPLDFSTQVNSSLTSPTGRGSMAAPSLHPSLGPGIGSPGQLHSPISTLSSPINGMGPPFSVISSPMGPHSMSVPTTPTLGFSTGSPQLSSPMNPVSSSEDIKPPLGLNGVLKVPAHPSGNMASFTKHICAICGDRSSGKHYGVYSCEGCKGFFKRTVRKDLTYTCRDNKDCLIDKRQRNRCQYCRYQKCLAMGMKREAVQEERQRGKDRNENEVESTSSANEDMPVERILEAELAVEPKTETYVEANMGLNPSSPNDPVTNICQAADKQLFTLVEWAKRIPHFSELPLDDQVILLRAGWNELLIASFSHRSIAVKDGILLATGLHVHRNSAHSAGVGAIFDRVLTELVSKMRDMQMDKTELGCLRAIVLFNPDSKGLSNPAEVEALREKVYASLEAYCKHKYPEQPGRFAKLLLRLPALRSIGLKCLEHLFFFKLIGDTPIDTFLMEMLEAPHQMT
Summary of the method: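 Beta-lactamase reporter assay, agonist format. Engineered HEK 293T line, charcoal-stripped FBS at 2%, overnight (16 hr) exposure, fluorescence at 460 and 530 nm after 405 nm excitation.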

[17] = qHTS assay to identify small molecule antagonists of the peroxisome proliferator-activated receptor delta (PPARd) signaling pathway - cell viability counter screen (AID 743213); conditions: PPARd-bla HEK293H viability, CellTiter-Glo luminescence, 17 h; series mostly up to 62 µM; note: nearly all actives have a fitted effect of over 50% in size
Summary of the method: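 Viability counter-screen, qHTS format: PPARd-bla HEK293H, L165041 300 nM final, 17 h compound exposure at 37 C, CellTiter-Glo luminescence after 30 min RT.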

[18] = target: Bile acid receptor (Homo sapiens) (UniProt Q96RI1); assay: qHTS assay to identify small molecule antagonists of the farnesoid-X-receptor (FXR) signaling pathway (AID 743217; active = well fitted inhibition curve with a large enough effect in the signal ratio in the repeat runs, not every such curve was filed as active; the % refers to the signal ratio); conditions: HEK293T FXR-UAS-bla, beta-lactamase ratio, CDCA-stimulated, 16 h; series mostly up to 62.6 µM
Bile acid receptor (Homo sapiens), sequence (Q96RI1 whole entry, looked up): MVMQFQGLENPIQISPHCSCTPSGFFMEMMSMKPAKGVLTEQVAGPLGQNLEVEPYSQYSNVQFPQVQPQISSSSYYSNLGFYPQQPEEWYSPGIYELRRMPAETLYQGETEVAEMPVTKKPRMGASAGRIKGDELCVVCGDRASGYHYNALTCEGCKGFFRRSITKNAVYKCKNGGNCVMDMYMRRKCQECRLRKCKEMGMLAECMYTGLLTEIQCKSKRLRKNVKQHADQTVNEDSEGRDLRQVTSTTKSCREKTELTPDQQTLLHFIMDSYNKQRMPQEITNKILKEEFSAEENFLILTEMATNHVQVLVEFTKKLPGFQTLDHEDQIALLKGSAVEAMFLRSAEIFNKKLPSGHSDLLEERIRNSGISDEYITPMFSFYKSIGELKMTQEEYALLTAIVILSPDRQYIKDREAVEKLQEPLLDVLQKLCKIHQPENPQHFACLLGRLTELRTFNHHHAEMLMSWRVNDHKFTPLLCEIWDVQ
Summary of the method: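 In this cell-based antagonist screen, inhibition of CDCA-driven (50 uM final) UAS-beta-lactamase expression in HEK 293T cells was measured by FRET fluorescence following 16 h compound exposure at 37 °C.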

[19] = target: Bile acid receptor (Homo sapiens) (UniProt Q96RI1); assay: qHTS assay to identify small molecule agonists of the farnesoid-X-receptor (FXR) signaling pathway (AID 743220; active = well fitted activation curve with a large enough effect in the signal ratio in the repeat runs, not every such curve was filed as active; the % refers to the signal ratio); conditions: HEK293T FXR-UAS-bla, beta-lactamase FRET ratio, 16 h; series mostly up to 62.6 µM
Summary of the method: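 Beta-lactamase reporter under UAS control in GeneBLAzer FXR HEK 293T cells (5000/well) measured with LiveBLAzer FRET substrate after 2 h at room temperature. Compound exposure lasted 16 h at 37C.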

[20] = target: Vitamin D3 receptor (Homo sapiens) (UniProt P11473); assay: qHTS assay to identify small molecule agonists of the vitamin D receptor (VDR) signaling pathway (AID 743222; calls by dose curve); conditions: HEK293T VDR-UAS-bla, beta-lactamase FRET ratio, 16 h; series mostly up to 63.5 µM
Summary of the method: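 VDR-bla cells were seeded, left 4 h, treated with compounds in DMSO for 16 h, incubated 2 h at RT with B/G FRET substrate, and read for fluorescence.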

SMILES	Potency [1]	Potency [2]	Potency [3]	Potency [4]	Potency [5]	Potency [6]	Potency [7]	Potency [8]	Potency [9]	Potency [10]	Potency [11]	Potency [12]	Potency [13]	Potency [14]	outcome [15]	Potency [16]	Potency [17]	Potency [18]	Potency [19]	outcome [20]
Cn1c(-c2ccccc2)cc(-c2ccccc2)[n+]1C	inactive	inactive	inactive	inactive	inactive	inactive	inactive	inactive	inactive	inactive	inactive	inactive	inactive	inactive	inactive	inactive				
[CH3][Sn]([Cl])([Cl])[Cl]	inactive	inactive	inactive	inactive	inactive	inactive	inactive	inactive	inactive	inactive	inactive	inactive	inactive	inactive	inactive	inactive				
Nc1ncn[nH]1	inactive	inactive	inactive		inactive		inactive	inactive	inactive	inactive	inactive	inactive	inactive	inactive	inactive	inactive	inactive	inactive	inactive	
CC(O)CN(CC(C)O)CC(C)O (stereo unspecified)	inactive	inactive	inactive	inactive	inactive		inactive	inactive	inactive	inactive	inactive	inactive	inactive	inactive	inactive	inactive	inactive	inactive	inactive	
C=CC(Cl)CCl (stereo unspecified)	inactive			inactive	inactive	inactive	inactive	inactive	inactive	inactive	inactive	inactive	inactive	inactive	inactive	inactive	inactive	inactive	inactive	
Cc1ccc(N=CN(C)C=Nc2ccc(C)cc2C)c(C)c1	49.2 µM (active) and 48.9 µM (active) and inactive				inactive		39.1 µM (active) and 38.9 µM (active)	inactive	54.9 µM (active) and inactive	inactive	inactive	inactive	48.8 µM (active) and 54.4 µM (active) and inactive	54.9 µM (active) and inactive	inactive	inactive				inactive
O=C1Nc2ccc(Cl)cc2C(c2ccccc2)=NC1O (stereo unspecified)	inactive	inactive	inactive		inactive	inactive	inactive	inactive	inactive	inactive	inactive	inactive	inactive		inactive	inactive	inactive	inactive	inactive	inactive
CCOS(=O)(=O)OCC	inactive	inactive	inactive		inactive	inactive	inactive	inactive	inactive	inactive	inactive	inactive	inactive		inactive	inactive	inactive			
CC(C)CON=O	inactive	inactive	inactive		inactive	inactive	inactive	inactive	inactive	inactive	inactive	inactive	inactive		inactive	inactive	inactive			inactive
CCCCSP(=O)(SCCCC)SCCCC	inactive	inactive	inactive	inactive	inactive	inactive	inactive	inactive	inactive	inactive	inactive	inactive	inactive		inactive	inactive	inactive	inactive	inactive	
CC(C)=CC1C(C(=O)OCc2cccc(Oc3ccccc3)c2)C1(C)C (stereo unspecified)	inactive	inactive	inactive	inactive	inactive	inactive	inactive	inactive	inactive	inactive	inactive	inactive	inactive	inactive	inactive			inactive	inactive	
O=C1CCCO1	inactive	inactive	inactive	inactive	inactive	inactive	inactive	inactive	inactive	inactive	inactive	inactive	inactive	inactive	inactive		inactive	inactive	inactive	inactive
ClC(Cl)=C(Cl)C(Cl)=C(Cl)Cl	inactive	inactive	inactive		inactive		inactive	inactive	inactive	inactive	inactive	inactive	inactive		inactive	inactive	inactive			
CC(C)COC(=O)c1ccccc1C(=O)OCC(C)C	inactive				inactive		inactive	inactive	inactive	inactive	inactive	inactive	inactive	inactive		inactive	inactive	inactive	inactive	
CCN(CC)C(=O)C(C)Oc1cccc2ccccc12 (stereo unspecified)	inactive	inactive	inactive		inactive		inactive	inactive	inactive	inactive	inactive	inactive	inactive	inactive	inactive		inactive	inactive	inactive	
C[C@]12CC[C@H]3[C@@H](CCC4=CC(=O)CC[C@@H]43)[C@@H]1CC[C@@H]2O	inactive	inactive	inactive		inactive	inactive	inactive	inactive	inactive	inactive	inactive	inactive	inactive		inactive	inactive	inactive	inactive	inactive	

— PubChem BioAssay (Tox21)
